# According to article PMC4336329 (PLoS ONE, 2015):
# In all, about 310,000 compounds went through this assay and about 2,200 (0.71%) showed an effect of 50% or more. The effect is printed as a negative number. What follows is part of a selection rich in strong results, with near analogues and random picks from the rest.
# Target: human ether-à-go-go-related gene (hERG) potassium channel (human, UniProt Q12809)
# Test: primary screen, population patch clamp on CHO cells stably expressing hERG; higher = less effect of the substance
# Chain of human ether-à-go-go-related gene (hERG) potassium channel (Q12809 whole entry, looked up): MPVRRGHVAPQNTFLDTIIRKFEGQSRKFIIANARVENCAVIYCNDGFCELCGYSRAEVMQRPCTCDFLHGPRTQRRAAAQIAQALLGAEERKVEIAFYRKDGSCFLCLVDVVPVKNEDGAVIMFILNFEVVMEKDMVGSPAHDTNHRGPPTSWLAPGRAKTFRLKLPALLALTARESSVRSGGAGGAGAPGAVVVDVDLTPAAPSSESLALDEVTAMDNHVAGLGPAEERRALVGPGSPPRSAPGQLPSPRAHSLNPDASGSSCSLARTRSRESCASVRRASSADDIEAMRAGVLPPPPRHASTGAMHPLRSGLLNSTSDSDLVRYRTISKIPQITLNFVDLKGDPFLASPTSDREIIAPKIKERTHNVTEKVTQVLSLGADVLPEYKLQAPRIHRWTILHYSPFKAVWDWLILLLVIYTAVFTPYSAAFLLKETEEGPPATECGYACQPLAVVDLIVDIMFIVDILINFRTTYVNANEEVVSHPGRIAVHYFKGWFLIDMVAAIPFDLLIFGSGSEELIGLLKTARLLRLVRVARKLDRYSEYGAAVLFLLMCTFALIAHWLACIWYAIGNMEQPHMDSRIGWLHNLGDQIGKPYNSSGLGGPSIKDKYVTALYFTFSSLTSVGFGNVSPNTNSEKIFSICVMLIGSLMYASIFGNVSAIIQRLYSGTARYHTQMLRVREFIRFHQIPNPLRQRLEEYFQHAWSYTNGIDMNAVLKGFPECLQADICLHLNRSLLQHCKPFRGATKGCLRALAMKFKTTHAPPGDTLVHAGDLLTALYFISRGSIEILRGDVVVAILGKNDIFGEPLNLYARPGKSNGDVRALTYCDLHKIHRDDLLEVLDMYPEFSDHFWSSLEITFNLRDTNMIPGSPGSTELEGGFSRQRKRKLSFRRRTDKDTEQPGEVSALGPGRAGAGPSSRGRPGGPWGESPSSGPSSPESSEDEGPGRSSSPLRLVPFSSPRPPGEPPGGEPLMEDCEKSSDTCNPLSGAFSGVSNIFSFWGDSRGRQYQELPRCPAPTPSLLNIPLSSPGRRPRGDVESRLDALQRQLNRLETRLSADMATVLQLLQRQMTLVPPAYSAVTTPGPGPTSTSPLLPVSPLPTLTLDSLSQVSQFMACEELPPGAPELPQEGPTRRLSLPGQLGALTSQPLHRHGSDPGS
row,Compound,"hERG current change (%, negative = inhibition) at 1uM [%]"
1,Cc1ccc(Nc2nc(NCCCN3CCOCC3)nc(N)c2[N+](=O)[O-])cc1,-56.2
2,CN(CC(=O)NCc1ccc(F)cc1)Cc1ccc(Br)cc1,2.94
3,CC(C)OCCCn1c(=NC(=O)c2ccncc2)c(C#N)cc2c(=O)n3ccccc3nc21,-63.4
4,CSc1ccc(/C=N/NC(=O)CN2CCN(Cc3ccccc3)CC2)cc1,-60
5,COc1cc(C(=O)NCCOc2ccccc2)cc(OC)c1OC,16.3
6,CCN(CC)S(=O)(=O)c1cccc(C(=O)Nc2ccccc2)c1,-0.175
7,Cc1cccc(CSc2nnc(-c3ccccn3)n2N)c1,9.76
8,Cc1ccc(-n2cccn2)c(CN2CCCC(CNC(=O)c3ccc(F)cc3)C2)c1 (stereo not shown),-78.9
9,CCOC(=O)c1c2ccc(OCC(=O)NN)cc2n2ccccc12,13.3
10,CC1CC(C)CN(CCOc2ccc(Br)cc2)C1.O=C(O)C(=O)O (stereo not shown),-12.4
11,CN1/C(=C/C=C(C#N)C#N)C(C)(C)c2ccccc21,10.9
12,CCOC(=O)/C(C#N)=C1/C=CN(c2ccccc2)C=N1,7.43
13,Cl.c1ccc2c(NCC3CCCO3)nc(N3CCCCC3)nc2c1 (stereo not shown),-49.3
14,O=C(c1cc([N+](=O)[O-])ccc1N1CCOCC1)N1CCN(c2ccc([N+](=O)[O-])cc2)CC1,-74
15,COc1ccccc1CN1CCNC(=O)C1CC(=O)N(C)Cc1nc(C)cs1 (stereo not shown),17.2
16,COc1ccc(CCC(=O)Nc2nc3ccccc3[nH]2)cc1OC,-51.1
17,CCOCCCNC(=S)Nc1ccc2nc(N3CCOCC3)cc(C)c2c1,9.64
18,CCCc1[nH]n(-c2nc3ccccc3s2)c(=O)c1C=NCCCOC,-9.11
19,CCn1cc(C2N3CC4(C)CN2CC(C)(C3)C4=O)c2ccccc21 (stereo not shown),4.63
20,CC(NS(=O)(=O)c1cccc(S(=O)(=O)c2ccccc2)c1)C(=O)O (stereo not shown),7.71
21,O=C(NCCCN1CCCC1=O)c1cccc(NS(=O)(=O)c2ccccc2)c1,13.4
22,CCOc1ccccc1CN1CCN(Cc2[nH]c3ccccc3c2C)CC1CCO (stereo not shown),-13

row,Compound,"hERG current change (%, negative = inhibition) at 1uM [%]"
1,CCn1c(=N)c(C(=O)NCCCOC)cc2c(=O)n3cccc(C)c3nc21,-47
2,C=CCc1ccc(OCC(O)CN2CCN(Cc3ccc(Cl)cc3)CC2)c(OC)c1.Cl (stereo not shown),-55.3
3,O=C(CCC1CCCCC1)NCCN1C2=NC[C@H](Cc3ccc(O)cc3)N2C[C@H]1Cc1ccc(O)cc1,12.5
4,COc1ccccc1CCc1nnc(CCC(=O)N(C)Cc2cccc3cnccc23)o1,-53.3
5,N=c1c(S(=O)(=O)c2ccccc2)cc2c(=O)n3ccccc3nc2n1CCCN1CCOCC1,-42.5
6,COc1ccc(NC(=O)CN2CCN(CC(=O)Nc3ccc(OC)c(OC)c3)CC2)cc1,-66.1
7,Cc1ccc(C(=O)Cn2c(=N)n(CCN3CCOCC3)c3ccccc32)cc1.[Br-],-20.3
8,Cc1ccc(CS(=O)(=O)CCC(=O)NCCC(C)C)cc1,6.06
9,CN(C)C(CNC(C(=O)Nc1ccc([N+](=O)[O-])cc1Br)c1ccccc1)c1ccccc1 (stereo not shown),11.9
10,COc1ccc(CN2CCN(Cc3ccccc3)CC2)c(OC)c1,-43.8
11,COc1ccc(C(=O)NCCN2CCN(C(=O)c3ccc(OC)c(OC)c3)CC2)cc1OC,13.2
12,CCOc1ccccc1CN1CCCC(C(=O)c2cc(F)ccc2F)C1 (stereo not shown),-16.6
13,OCCC1CN(Cc2cc3c(cc2Cl)OCO3)CCN1Cc1ccccc1 (stereo not shown),-1.48
14,CCN1CCN(c2ccc(NC(C)=O)cc2Cl)CC1,10.3
15,OCC1(CC2CCCCO2)CCN(C/C=C/c2ccccc2)CC1 (stereo not shown),-2.99
16,CC(=O)N/C(=N/c1nc(C)cc(C)n1)Nc1ccc(C)cc1C,4.11
17,O=C(NCCN1CCN(C(=O)c2cccc(Br)c2)CC1)C(=O)NCc1ccccc1,-11.2
18,Br.O=C(CN1C2=NCCN2c2ccccc21)c1ccc2c(c1)OCO2,-42.1
19,CN(C)C(C)(C)C#CCC(c1ccccc1)c1ccccc1.Cl,5.49
20,COc1ccc(C)cc1NC(=O)CCN1CCN(c2ccccc2)CC1,3.12
21,Cl.NC(=O)c1ccc(OCCC(O)N2CC=C(c3ccc(F)cc3)CC2)cc1 (stereo not shown),-53
22,C=CCn1c(=N)n(CC(O)COc2ccccc2OC)c2ccccc21.Cl (stereo not shown),-43.5

row,Compound,"hERG current change (%, negative = inhibition) at 1uM [%]"
1,O=C(O)C(=O)O.c1ccc(CCN(Cc2ccccc2)C2CCN(C3CCCC3)CC2)cc1,-68.9
2,Cc1[nH]c2ccc(Br)cc2c(=S)c1C/C=C/Cl,5.3
3,CC(C)c1ccc2c(c1)[C@H]1OCC[C@H]1[C@@H](c1cccs1)N2,4.11
4,Cl.OC(COCc1cccs1)CN1CCCCCC1 (stereo not shown),-5.74
5,CNc1sc(C(=O)c2ccc(F)cc2)c(N)c1-c1nc2ccccc2s1,5.15
6,COc1cc([N+](=O)[O-])ccc1NC(=S)NCc1ccccn1,8.38
7,Cc1cc(Cl)ccc1NC(=O)CN1CCN(C(=O)c2ccco2)CC1,-57.1
8,CCn1cc(C(=O)NCCCN2CCCC(C)C2)c(=O)c2cc(S(=O)(=O)N3CCOCC3)ccc21 (stereo not shown),16.1
9,CC(C)Oc1ccc(CCC(=O)N/N=C/c2ccc3c(c2)OCO3)cc1,16.1
10,CC1C(=O)CC(c2ccc([N+](=O)[O-])cc2)NC1c1ccc([N+](=O)[O-])cc1.Cl (stereo not shown),-51
11,CN1CCN(CC(=O)Nc2cccc([N+](=O)[O-])c2)CC1,5.95
12,Cc1cccc(C2c3[nH]c4ccccc4c3CCN2C(=O)c2cc(CC(C)C)nc(C)n2)n1 (stereo not shown),14
13,O=C(O)c1ccc(-n2nnnc2SCc2ccccc2)cc1,7.44
14,CN(CC(=O)NCc1ccccc1)Cc1ccc(Cl)cc1,2.36
15,N/C(Cc1ccc([N+](=O)[O-])cc1)=N\OC(=O)c1ccc([N+](=O)[O-])cc1,-56.7
16,CN(C)/N=C/C=C1\CCC/C(=C/c2cccs2)C1=O,7.9
17,O=C(O)C1=C(OCc2ccc(F)c(F)c2)C(=O)NCC1,13.4
18,COC(=O)c1ccc(CN2CCCC(C(=O)c3cc(F)ccc3OC)C2)cc1 (stereo not shown),-8.3
19,O=C(COC(=O)C12CC3CC(CC(O)(C3)C1)C2)Nc1ccc(Cl)cc1F,-1.56
20,CCn1c(/C=C/N(C(C)=O)c2ccccc2)[n+](CCCS(=O)(=O)[O-])c2cc(Cl)c(Cl)cc21,10.6
21,O=C(c1cccc(C(F)(F)F)c1)N1CCN(CCc2ccccc2)CC1,1.81
22,COCCCNC(=O)c1ccc(OC)c(OC2CCN(C(C)C)CC2)c1,14.6

row,Compound,"hERG current change (%, negative = inhibition) at 1uM [%]"
1,OCC1(CCOc2ccccc2)CCN(Cc2ccccc2C(F)(F)F)CC1,3.9
2,CCOC(=O)C1=CC[C@H]2c3c(c4ccccc4n3C)C[C@H]1N2C,15.5
3,COc1ccc(S(=O)(=O)N2CCN(CC(=O)Nc3cccc(F)c3)CC2)cc1,-8.66
4,CCOc1ccc(CCNC(=O)c2cc(C)nc3ccccc23)cc1OCC,-10.6
5,O=c1c2ccccc2c(/C=N/c2nnc(Cc3ccccc3)s2)c(O)n1-c1ccc(Cl)cn1,11.3
6,N#Cc1ccc(CN2CCN(C(=O)CC(NC(=O)c3ccccc3)c3ccccc3)CC2)cc1 (stereo not shown),-84.7
7,CC(C)CC(=O)Nc1nc2ccc(S(C)(=O)=O)cc2s1,4.38
8,CC(C)N1CCN(Cc2cccn2-c2ccccn2)CC1CCO (stereo not shown),-16
9,CSc1nnc2c3cc(F)ccc3n(Cc3ccccc3)c2n1,7.64
10,C=CCNC(=O)c1onc(CSc2cccc(OC)c2)c1C(=O)O,18.7
11,CCCCc1nnc(NC(=O)COC)s1,16.3
12,O=C(OCc1nnc(-c2ccccc2)o1)c1cn(-c2ccccc2)nc1-c1ccccc1,-1.95
13,CCCCNC(=O)N1CCN(Cc2ccc(F)cc2)CC1,9.29
14,CC(C)Oc1ccc(C(=O)NC2CCN(Cc3ccccc3)CC2)cc1,-21
15,O=C(Nc1ccc(F)cc1)c1nc[nH]c1C(=O)O,18.5
16,Cc1cc(C)nc(-n2ncc3c2CC(C)CC3=O)n1 (stereo not shown),11.4
17,O=C(NCc1ccco1)C1CCN(S(=O)(=O)c2ccc(-n3cnnn3)cc2)CC1,-62.1
18,CC1CN(C(C)C)C(C)CC1OC(=O)c1ccccc1 (stereo not shown),16.7
19,CCOc1ccc(C(O)Cn2c(=N)n(CCN3CCCCC3)c3ccccc32)cc1.Cl (stereo not shown),-56
20,N=c1c(C(=O)NC2CCCC2)cc2c(=O)n3ccccc3nc2n1Cc1ccccc1,-55.9
21,CCOc1ccc(CN2CCN(Cc3cnc(-c4ccccc4)s3)CC2CCO)cc1 (stereo not shown),-90.1
22,CCC(C)N(CCNC(=O)CC1Oc2ccccc2NC1=O)C1CCCCC1 (stereo not shown),-35.6
